In PubChem BioAssay (EPA / NIEHS):
Records with an inconclusive call do not appear. Active and inactive are the calls of the source. The calls were made as follows: active = hit-call score of the fitted dose curve at least 0.9, where 1 is the maximum; inconclusive = response in the unintended direction; inactive = score below 0.9.

experiment: ATG_M_19_TRANS: Attagene TRANS-FACTORIAL HepG2 Assay for M19 Transcription Factor (Internal Marker) (AID 2282974); conditions: HepG2 Attagene TRANS-FACTORIAL M19 internal marker reporter
Experimental: ATG_TRANS is a cell-based, multiplexed-readout assay that uses HepG2, a human liver cell line, with measurements taken at 24 hours after chemical dosing in a 24-well plate.ATG_M_19_TRANS is one of 30 assay component(s) measured or calculated from the ATG_TRANS assay. It is designed to make measurements of mRNA induction, a form of inducible reporter, as detected with fluorescence intensity signals by Reverse transcription polymerase chain reaction (RT-PCR) and Capillary electrophoresis technology.Data from the assay component ATG_M_19_TRANS was analyzed into 1 assay endpoint. This assay endpoint, ATG_M_19_TRANS, was analyzed in the positive analysis fitting direction relative to DMSO as the negative control and baseline of activity. Using a type of inducible reporter, measures of mRNA for gain-of-signal activity can be used to understand the background control at the transcription factor-level as they relate to the gene . Furthermore, this assay endpoint can be referred to as a secondary readout, because this assay has produced multiple assay endpoints where this one serves a background control function. To generalize the intended target to other relatable targets, this assay endpoint is annotated to the background measurement intended target family, where the subfamily is internal marker.
Human liver HepG2 cells are transiently transfected with multiple reporter transcription units (MRTUs) in 6-well plates using FuGene 6 reagent (Roche; 3 ml FuGene/1 mg DNA). The MRTU constructs are regulated by a cis-regulating element (promoter). […] A major difference between the CIS and TRANS system is that in CIS activities of endogenous TFs are measured, whereas the TRANS assay evaluates changes in activities of exogenous, chimeric NR-Gal4 proteins. […] At the end of 24 hour incubation, total RNA was isolated using TriZol reagent (Invitrogen). The isolated RNA is then reverse-transcribed using oligo(dT) primer and Mo-MLV reverse transcriptase (Invitrogen) with DNAse I (Ambion) treatment for 30 min. The one-tenth of the produced cDNA was amplified by PCR using Taq DNA polymerase (Invitrogen) and two reporter sequence-specific primers. The PCR products were fluorescently labeled by primer extension with 6-arboxyfluorescein (6-FAM) 5'-labeled reporter sequence-specific primer (2 min at 95 C, 20 s at 68 C and 10 min at 72 C) and these products were digested with 5U of HpaI (New England Biolabs) for 2h at 37 C. The fragments were purified using Qiaquick PCR columns (Qiagen), analyzed on an ABI 3130xL genetic analyzer (Applied Biosystems) with peak positions identified by using a set of X-rhodamine (ROX)-labeled MapMarker1000 molecular weight standards (BioVentures). The raw capillary electrophoresis data was processed using Attagraph software (Attagene).

| SMILES | outcome |
| --- | --- |
| CCC(CC)Nc1c([N+](=O)[O-])cc(C)c(C)c1[N+](=O)[O-] | inactive |
| CNC(=O)ON=C(C)SC | inactive |
| CC(C)[C@H](C(=O)O[C@H](C#N)c1cccc(Oc2ccccc2)c1)c1ccc(Cl)cc1 | inactive |
| O=c1ccc(=O)[nH][nH]1 | inactive |
| CCCOc1nn(C(=O)NS(=O)(=O)c2ccccc2C(=O)OC)c(=O)n1C | inactive |
| CCc1cccc(CC)c1N(COC)C(=O)CCl | inactive |
| COP(=O)(OC)C(O)C(Cl)(Cl)Cl (stereo not given) | inactive |
| COc1ccc(C(=CC(=O)N2CCOCC2)c2ccc(Cl)cc2)cc1OC | inactive |
| CCCCSP(=O)(SCCCC)SCCCC | inactive |
| Nc1nc(N)nc(NC2CC2)n1 | inactive |
| CCNc1nc(Cl)nc(NC(C)(C)C#N)n1 | inactive |
| CC[C@H](C)[C@H]1O[C@]2(C=C[C@@H]1C)C[C@@H]1C[C@@H](C/C=C(\C)[C@@H](O[C@H]3C[C@H](OC)[C@@H](O[C@H]4C[C@H](OC)[C@@H](NC)[C@H](C)O4)[C@H](C)O3)[C@@H](C)/C=C/C=C3\CO[C@@H]4[C@H](O)C(C)=C[C@@H](C(=O)O1)[C@]34O)O2 | inactive |
| CCOP(=S)(OCC)Oc1ccc2c(C)c(Cl)c(=O)oc2c1 | inactive |
| CCC(=O)Nc1ccc(Cl)c(Cl)c1 | inactive |
| CC(C)=CC1C(C(=O)OCN2C(=O)C3=C(CCCC3)C2=O)C1(C)C (stereo not given) | inactive |
| CCc1cccc(C)c1N(C(=O)CCl)C(C)COC (stereo not given) | inactive |
| C#CC(C)(C)NC(=O)c1cc(Cl)cc(Cl)c1 | inactive |
| Nc1c(Cl)cc([N+](=O)[O-])cc1Cl | inactive |
| CON=C(C(=O)OC)c1ccccc1CON=C(C)c1cccc(C(F)(F)F)c1 | inactive |
| CN(C)C(=O)Nc1cccc(C(F)(F)F)c1 | inactive |

| SMILES | outcome |
| --- | --- |
| CCCCOC(=O)c1ccccc1C(=O)O | inactive |
| CCOC(=O)COc1cc(-c2nn(C)c(OC(F)F)c2Cl)c(F)cc1Cl | inactive |
| O=[N+]([O-])c1cc(C(F)(F)F)c(Cl)c([N+](=O)[O-])c1Nc1ncc(C(F)(F)F)cc1Cl | inactive |
| CC(Oc1cccc(Cl)c1)C(=O)O (stereo not given) | inactive |
| CSc1nc(NC(C)C)nc(NC(C)C)n1 | inactive |
| COP(=O)(OC)SCn1c(=O)oc2cc(Cl)cnc21 | inactive |
| CC(C1CC1)C(O)(Cn1cncn1)c1ccc(Cl)cc1 (stereo not given) | inactive |
| O=C(O)c1cc(Oc2ccc(C(F)(F)F)cc2Cl)ccc1[N+](=O)[O-] | inactive |
| N#CSCSC#N | inactive |
| Cc1nn(-c2cc(NS(C)(=O)=O)c(Cl)cc2Cl)c(=O)n1C(F)F | inactive |
| CCC(=NOC/C=C/Cl)C1=C(O)CC(C2CCOCC2)CC1=O (stereo not given) | inactive |
| C[N+]1(C)CCCCC1 | inactive |
| CNC(=O)ON=C(SC)C(=O)N(C)C | inactive |
| COP(=O)(OC)OC(Br)C(Cl)(Cl)Br (stereo not given) | inactive |
| CN(C)[C@@H]1C(=O)C(C(N)=O)=C(O)[C@@]2(O)C(=O)C3=C(O)c4c(O)cccc4[C@@](C)(O)[C@H]3[C@H](O)[C@@H]12 | inactive |
| CCCOCC(=Nc1ccc(Cl)cc1C(F)(F)F)n1ccnc1 | inactive |
| CCOC(=O)CC(SP(=O)(OC)OC)C(=O)OCC (stereo not given) | inactive |
| FC(F)C(F)(F)OCC(Cn1cncn1)c1ccc(Cl)cc1Cl (stereo not given) | inactive |
| CCCCOC(=O)[C@@H](C)Oc1ccc(Oc2ccc(C#N)cc2F)cc1 | inactive |
| CCOP(=O)(SC(C)CC)N1CCSC1=O (stereo not given) | inactive |
